# Measured values reported in PubChem BioAssay (EPA / NIEHS).
# The source made the active and inactive calls. How the source made its calls: active means hit-call score of the fitted dose curve at least 0.9, where 1 is the maximum; inactive means score below 0.9.
# What was measured:
# [1] = CEETOX_H295R_OHPROG: CeeTox H295R High-throughput Steroidogenesis Assay for OH-Progesterone (OHPROG) (AID 2283435); details: actives raise or lower the signal
# Summary of the method: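 H295R adrenal cells prestimulated 48 h with 10 uM forskolin, then exposed 48 h to chemical (0.1% DMSO final). 17alpha-hydroxyprogesterone in medium quantified by HPLC-MS/MS; bidirectional fit versus DMSO, with MTT viability measured in the same wells.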
# [2] = CEETOX_H295R_CORTIC: CeeTox H295R High-throughput Steroidogenesis Assay for Corticosterone (CORTIC) (AID 2283437); details: actives raise or lower the signal;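 further: corticosterone secreted into medium quantified by mass spectrometry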
# Summary of the method: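 H295R adrenal cells prestimulated 48 hours with 10 uM forskolin, then exposed 48 hours to chemical in 0.1% DMSO. Corticosterone in medium measured by HPLC-MS/MS after MTBE extraction; MTT viability in the same wells; bidirectional fit versus DMSO.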
# [3] = CEETOX_H295R_CORTISOL: CeeTox H295R High-throughput Steroidogenesis Assay for Cortisol (AID 2283438); details: actives raise or lower the signal;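 further: cortisol secreted into medium quantified by LC-MS/MS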
# Summary of the method: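 Forskolin-primed H295R cells (10 uM, 48 h) treated 48 h with test chemical in 0.1% DMSO. Cortisol in medium quantified by MTBE extraction and HPLC-MS/MS; bidirectional fit vs DMSO, MTT viability in same wells.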
# [4] = CEETOX_H295R_DOC: CeeTox H295R High-throughput Steroidogenesis Assay for DOC (AID 2283439); details: actives raise or lower the signal
# Summary of the method: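 H295R cells prestimulated 48 h with 10 uM forskolin, then exposed 48 h to test chemical (0.1% DMSO final). Medium 11-deoxycorticosterone measured by HPLC-MS/MS after MTBE extraction; bidirectional fit vs DMSO, viability checked by MTT in same wells.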
# [5] = CEETOX_H295R_ESTRADIOL: CeeTox H295R High-throughput Steroidogenesis Assay for Estradiol (AID 2283440); details: actives raise or lower the signal;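 further: estradiol secreted into medium quantified by LC-MS/MS after dansyl derivatisation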
# Summary of the method: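 Estradiol secreted into the medium was measured by tandem mass spectrometry after liquid-liquid extraction and dansylation. Human H295R cells had been forskolin-primed (10 uM, 48 h) before a 48 h chemical exposure with 0.1% DMSO.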
# [6] = CEETOX_H295R_ESTRONE: CeeTox H295R High-throughput Steroidogenesis Assay for Estrone (AID 2283441); details: actives raise or lower the signal;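 further: estrone secreted into medium measured by LC-MS/MS after dansyl derivatization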
# Summary of the method: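 H295R cells prestimulated 48 h with 10 uM forskolin, then exposed 48 h to chemicals in 0.1% DMSO final; estrone in medium extracted with MTBE, dansyl-derivatized, quantified by HPLC-MS/MS; bidirectional fitting versus DMSO, viability by MTT.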
# [7] = CEETOX_H295R_PROG: CeeTox H295R High-throughput Steroidogenesis Assay for Progesterone (PROG) (AID 2283442); details: actives raise or lower the signal
# Summary of the method: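 Steps: seed H295R cells and let them adhere overnight; prime 48 h with 10 uM forskolin; dose with compound in DMSO at 0.1% final for 48 h; extract medium steroids with MTBE; measure progesterone by LC-MS/MS. MTT viability was run in the same wells.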
# [8] = read-out: Tumor necrosis factor receptor superfamily member 6 (Homo sapiens) (UniProt P25445); assay: LTEA_HepaRG_FAS: Life Technologies and Expression Analysis (LTEA) Assay for Fas cell surface death receptor (FAS) using HepaRG (AID 2283447); details: mRNA level, 48 h; actives raise or lower the signal
# Summary of the method: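 Differentiated HepaRG cells in serum-free induction medium were exposed 48 h to 8 half-log concentrations up to 100 uM in 0.5% DMSO, in duplicate. FAS mRNA was measured by qRT-PCR normalised to ACTB, GAPDH and POLR2A; bidirectional fit versus DMSO.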
# [9] = read-out: Fatty acid synthase (Homo sapiens) (UniProt P49327); assay: LTEA_HepaRG_FASN: Life Technologies and Expression Analysis (LTEA) Assay for Fatty Acid Synthase (FASN) using HepaRG (AID 2283448); details: mRNA level, 48 h; actives raise or lower the signal;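 on AC50: differentiated human HepaRG liver cells in serum-free induction medium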
# Summary of the method: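 Differentiated HepaRG cells in serum-free induction medium exposed 48 h in duplicate to eight half-log concentrations, top 100 uM, 0.5% DMSO. FASN mRNA by qRT-PCR normalised to ACTB, GAPDH, POLR2A; bidirectional fit versus DMSO.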
# Fatty acid synthase (Homo sapiens), sequence (P49327 whole entry, looked up): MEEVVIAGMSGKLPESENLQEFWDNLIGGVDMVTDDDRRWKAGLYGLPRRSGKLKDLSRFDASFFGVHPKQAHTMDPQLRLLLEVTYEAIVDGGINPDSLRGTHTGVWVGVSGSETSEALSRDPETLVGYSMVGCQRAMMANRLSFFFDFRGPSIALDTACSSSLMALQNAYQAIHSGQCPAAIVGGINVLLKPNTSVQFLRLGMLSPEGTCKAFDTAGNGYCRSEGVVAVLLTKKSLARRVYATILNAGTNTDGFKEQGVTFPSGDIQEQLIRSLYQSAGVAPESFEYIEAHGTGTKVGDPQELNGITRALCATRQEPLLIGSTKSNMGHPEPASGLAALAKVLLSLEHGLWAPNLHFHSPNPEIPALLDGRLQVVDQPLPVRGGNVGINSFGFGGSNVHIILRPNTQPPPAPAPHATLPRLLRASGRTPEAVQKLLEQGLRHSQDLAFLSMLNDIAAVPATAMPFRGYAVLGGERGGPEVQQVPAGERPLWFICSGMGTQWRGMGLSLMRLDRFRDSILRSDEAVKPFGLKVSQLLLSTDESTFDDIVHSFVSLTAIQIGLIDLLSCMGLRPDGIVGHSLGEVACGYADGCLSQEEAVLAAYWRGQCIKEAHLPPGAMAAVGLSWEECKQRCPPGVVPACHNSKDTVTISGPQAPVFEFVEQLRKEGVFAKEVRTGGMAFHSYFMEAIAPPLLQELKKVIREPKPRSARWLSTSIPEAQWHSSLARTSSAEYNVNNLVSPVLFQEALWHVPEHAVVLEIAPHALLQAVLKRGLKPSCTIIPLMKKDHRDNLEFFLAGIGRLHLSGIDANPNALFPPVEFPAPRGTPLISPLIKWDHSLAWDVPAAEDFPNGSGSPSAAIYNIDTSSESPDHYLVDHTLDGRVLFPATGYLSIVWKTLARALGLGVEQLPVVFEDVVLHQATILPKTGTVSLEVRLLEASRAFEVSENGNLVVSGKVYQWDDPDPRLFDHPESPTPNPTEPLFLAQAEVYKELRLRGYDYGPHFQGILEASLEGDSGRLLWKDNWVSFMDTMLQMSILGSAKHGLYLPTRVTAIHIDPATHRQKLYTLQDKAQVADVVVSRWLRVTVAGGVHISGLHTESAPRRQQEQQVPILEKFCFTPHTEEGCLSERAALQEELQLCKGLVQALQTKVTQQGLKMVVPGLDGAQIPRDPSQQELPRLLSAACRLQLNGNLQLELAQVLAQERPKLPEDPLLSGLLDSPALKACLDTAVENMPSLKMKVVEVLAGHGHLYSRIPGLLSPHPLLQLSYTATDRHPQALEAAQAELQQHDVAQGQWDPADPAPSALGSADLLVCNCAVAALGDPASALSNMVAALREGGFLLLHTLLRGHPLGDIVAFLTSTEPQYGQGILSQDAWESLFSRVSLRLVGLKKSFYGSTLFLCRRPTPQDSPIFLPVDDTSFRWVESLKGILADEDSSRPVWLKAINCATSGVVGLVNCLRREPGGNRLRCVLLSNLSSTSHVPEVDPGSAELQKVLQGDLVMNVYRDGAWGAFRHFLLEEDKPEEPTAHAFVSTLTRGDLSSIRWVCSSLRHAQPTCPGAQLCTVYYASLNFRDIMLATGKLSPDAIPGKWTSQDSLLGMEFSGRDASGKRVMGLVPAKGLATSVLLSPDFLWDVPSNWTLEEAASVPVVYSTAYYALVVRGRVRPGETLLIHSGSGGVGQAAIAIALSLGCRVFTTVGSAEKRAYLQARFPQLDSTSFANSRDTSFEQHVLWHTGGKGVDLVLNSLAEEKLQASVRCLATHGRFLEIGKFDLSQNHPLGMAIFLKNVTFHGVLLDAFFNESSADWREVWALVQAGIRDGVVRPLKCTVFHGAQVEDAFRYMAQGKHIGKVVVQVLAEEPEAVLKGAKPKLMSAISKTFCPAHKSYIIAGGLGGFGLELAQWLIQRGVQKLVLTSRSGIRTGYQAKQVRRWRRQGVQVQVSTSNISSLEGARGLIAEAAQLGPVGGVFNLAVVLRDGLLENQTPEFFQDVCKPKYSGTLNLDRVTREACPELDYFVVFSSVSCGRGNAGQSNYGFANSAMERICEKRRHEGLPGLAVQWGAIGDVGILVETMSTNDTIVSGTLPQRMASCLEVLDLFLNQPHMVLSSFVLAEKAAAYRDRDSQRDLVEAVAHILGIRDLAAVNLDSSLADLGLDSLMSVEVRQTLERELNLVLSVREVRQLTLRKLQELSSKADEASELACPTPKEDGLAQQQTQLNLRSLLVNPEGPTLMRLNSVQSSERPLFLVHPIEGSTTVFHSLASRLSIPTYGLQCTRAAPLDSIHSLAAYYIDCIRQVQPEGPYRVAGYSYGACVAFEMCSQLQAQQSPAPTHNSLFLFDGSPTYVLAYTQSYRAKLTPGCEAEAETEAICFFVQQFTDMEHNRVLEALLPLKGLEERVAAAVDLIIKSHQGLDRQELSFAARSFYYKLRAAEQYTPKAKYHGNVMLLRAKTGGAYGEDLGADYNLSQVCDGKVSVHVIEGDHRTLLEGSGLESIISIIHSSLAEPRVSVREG
compound,measurement,setting,value
CC1(C)C(C=C(Cl)Cl)C1C(=O)OC(C#N)c1cccc(Oc2ccccc2)c1 (stereo not given),outcome,[1],inactive
same,outcome,[2],inactive
same,outcome,[3],inactive
same,outcome,[4],inactive
same,outcome,[5],inactive
same,outcome,[6],inactive
same,outcome,[7],inactive
same,outcome,[8],inactive
same,outcome,[9],inactive
Cc1c(COC(=O)[C@@H]2[C@H](/C=C(\Cl)C(F)(F)F)C2(C)C)cccc1-c1ccccc1,outcome,[1],inactive
same,outcome,[5],inactive
same,outcome,[6],inactive
same,outcome,[7],inactive
same,outcome,[8],inactive
same,outcome,[9],inactive
COc1cc(OC)nc(NC(=O)NS(=O)(=O)c2ncccc2OCC(F)(F)F)n1,outcome,[8],inactive
same,outcome,[9],inactive
CCCCC(O)(Cn1cncn1)c1ccc(Cl)cc1Cl (stereo not given),AC50,[8],87.4 µM (active)
same,AC50,[9],85.7 µM (active)
Clc1cccc(C(Cl)(Cl)Cl)n1,outcome,[8],inactive
same,outcome,[9],inactive
Cn1c(-c2ccccc2)cc(-c2ccccc2)[n+]1C,outcome,[8],inactive
same,AC50,[9],11.7 µM (active)
CS(=O)(=O)c1ccc(C(=O)C2C(=O)CCCC2=O)c([N+](=O)[O-])c1,outcome,[8],inactive
same,outcome,[9],inactive
CNC(=O)N(C)c1nnc(C(C)(C)C)s1,outcome,[8],inactive
same,outcome,[9],inactive
Nc1c(Cl)c(Cl)nc(C(=O)O)c1Cl,outcome,[8],inactive
same,outcome,[9],inactive
COc1ccc(-c2ccccc2)cc1NNC(=O)OC(C)C,outcome,[8],inactive
same,outcome,[9],inactive
Cc1cnc(C2=NC(C)(C(C)C)C(=O)N2)c(C(=O)O)c1 (stereo not given),outcome,[8],inactive
same,outcome,[9],inactive
COCC(C)N(C(=O)CCl)c1c(C)csc1C (stereo not given),outcome,[8],inactive
same,outcome,[9],inactive
C=CCOC(=O)C(C)(C)OC(=O)c1cc(-n2c(=O)cc(C(F)(F)F)n(C)c2=O)ccc1Cl,outcome,[8],inactive
same,outcome,[9],inactive
CN=C=S,outcome,[8],inactive
same,outcome,[9],inactive
Nc1c(Cl)c(F)nc(OCC(=O)O)c1Cl,outcome,[8],inactive
same,outcome,[9],inactive
Cc1cc(C)nc(Nc2ccccc2)n1,outcome,[8],inactive
same,outcome,[9],inactive
O=C(O)c1c(Cl)ccc2cc(Cl)cnc12,outcome,[8],inactive
same,outcome,[9],inactive
COC(=O)c1c(C(F)F)nc(C(F)(F)F)c(C2=NCCS2)c1CC(C)C,outcome,[8],inactive
same,outcome,[9],inactive
COC(=O)N(C(=O)N1CO[C@@]2(C(=O)OC)Cc3cc(Cl)ccc3C2=N1)c1ccc(OC(F)(F)F)cc1,outcome,[8],inactive
same,AC50,[9],18.8 µM (active)
CCOc1nc(F)cc2nc(S(=O)(=O)Nc3c(Cl)cccc3Cl)nn12,outcome,[8],inactive
same,outcome,[9],inactive
CC(C)N1C(=O)N(c2ccccc2)CSC1=NC(C)(C)C,outcome,[8],inactive
same,outcome,[9],inactive
CO/N=C(/C1=NOCCO1)c1ccccc1Oc1ncnc(Oc2ccccc2Cl)c1F,AC50,[8],50 µM (active)
same,AC50,[9],62.7 µM (active)
CC(C)N1C(=O)c2ccccc2NS1(=O)=O,outcome,[8],inactive
same,outcome,[9],inactive
COP(=O)(OC)O/C(C)=C/C(=O)N(C)C,outcome,[8],inactive
same,outcome,[9],inactive
O=P(O)(O)CCCl,outcome,[8],inactive
same,outcome,[9],inactive
CC(C)C1(C)N=C(c2ncccc2C(=O)O)NC1=O (stereo not given),outcome,[8],inactive
same,outcome,[9],inactive
N#Cc1c[nH]cc1-c1cccc2c1OC(F)(F)O2,outcome,[8],inactive
same,AC50,[9],1.51 µM (active)
